Source: PubChem (National Center for Advancing Translational Sciences (NCATS))
Most compounds without a hit are left out; they make up all but 18% or so of the library.
IL1B secr inh = inflammasome signaling inhibition, IL-1 beta readout; THP-1 LPS/ATP IL-1B secretion, AlphaLISA, 16 h; active compounds read low; activity change, % at 57.5 µM; hit rate 4.7% among 360,000; in the data active = activity change below about -50%; inconclusive = mostly about -30% to -49%; also: % is scaled to controls: 0 for no effect and ±100 for the full control effect
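THP-1 cells pretreated 1 hr with compounds (up to 57.5 uM final), then stimulated with LPS (250 ng/mL final) plus ATP (1.25 mM final); secreted IL-1B measured by AlphaLISA after 16 hr, decreased signal indicating inhibition.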
DT40 TDP1 no CPT = qHTS for Inhibitors of human tyrosyl-DNA phosphodiesterase 1 (TDP1): qHTS in cells in absence of CPT; DT40 Tdp1-/- hTDP1 cells, no CPT, ATP luminescence, 48 h; AID 686978, 2013; hit rate 15% among 420,000; Potency, µM (top dose mostly 46.2 µM), inactives show at the top dose activity change, negative = growth inhibition, hits mostly inhibitors; also: potency is read from the fitted curve at half-maximal effect; % is scaled to controls: 0 for no effect and ±100 for the full control effect; nearly all actives have a fitted effect of over 55% in size
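Compound effects on proliferation are scored in DT40 Tdp1-/-;hTDP1 cells in the absence of CPT. ATP levels (CellTiter-Glo luminescence) are recorded after a ≥48 hr, 37 °C incubation.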
TDP1 block = inhibitors of human tyrosyl-DNA phosphodiesterase TDP1. recombinant TDP1, AlphaScreen DNA substrate cleavage. Potency, µM (series often up to 130 µM), inactives show at the highest dose activity change, negative = inhibition, hits mostly inhibitors. hit rate 0.28% among 350,000; also: potency is read from the fitted curve at half-maximal effect; % is scaled to controls: 0 for no effect and ±100 for the full control effect; nearly all actives have a fitted effect of over 40% in size
Target sequence (Q9NUW8 whole entry, looked up): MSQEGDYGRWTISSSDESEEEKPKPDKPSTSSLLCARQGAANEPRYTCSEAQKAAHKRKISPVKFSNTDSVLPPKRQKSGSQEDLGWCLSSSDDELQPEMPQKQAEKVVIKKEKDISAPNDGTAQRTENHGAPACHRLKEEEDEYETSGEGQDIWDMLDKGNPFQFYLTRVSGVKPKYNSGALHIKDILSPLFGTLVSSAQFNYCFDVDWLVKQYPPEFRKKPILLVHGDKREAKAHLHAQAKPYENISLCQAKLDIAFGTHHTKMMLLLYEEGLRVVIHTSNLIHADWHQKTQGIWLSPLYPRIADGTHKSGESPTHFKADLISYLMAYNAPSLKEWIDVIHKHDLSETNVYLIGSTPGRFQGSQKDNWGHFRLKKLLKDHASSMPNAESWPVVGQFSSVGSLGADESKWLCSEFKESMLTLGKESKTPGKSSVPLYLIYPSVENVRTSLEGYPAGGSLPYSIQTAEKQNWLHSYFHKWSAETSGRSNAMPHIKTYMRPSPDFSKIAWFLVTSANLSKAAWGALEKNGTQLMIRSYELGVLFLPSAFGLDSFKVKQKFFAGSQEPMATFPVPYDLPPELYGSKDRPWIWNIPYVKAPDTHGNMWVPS
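Steps: enzyme plus compound, 15 min RT; add biotin/phosphotyrosine-FITC oligonucleotide (15 nM final), react 5 min; add donor/acceptor beads (10 ug/ml final), 10 min; read AlphaScreen. Tdp1 at 1 nM final.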
TGFb inhibitor = inhibitors of TGF-b signaling; HepG2 CAGA-GFP TGF-b/SMAD3 reporter, GFP fluorescence, 18 h; TGF-beta stimulated, 500 pg/mL final; Potency, µM (titrated, usually from 46.1 µM), for inactives: at the highest dose activity, negative = inhibition, actives largely listed as inhibitors; hit rate 1.2% among 410,000; also: potency is read from the fitted curve at half-maximal effect; % is scaled to controls: 0 for no effect and ±100 for the full control effect; nearly all actives have a fitted effect of over 65% in size
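GFP signal (ex488/em500-530) from TGF-beta-stimulated HEPG2 CAGA-GFP cells, 500 pg/mL final, 18 h at 37 degrees C in DMEM plus 1% FBS, normalized to unstimulated and DMSO-stimulated controls.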
HepG2 tox = HepG2 cytotoxicity, counter-screen for TGF-b inhibitors. HepG2 CAGA-GFP viability, ATP luminescence, 18 h. Potency, µM (top dose mostly 46.1 µM), for the others: at the top dose activity change, negative = cytotoxicity, hits mostly cytotoxic. hit rate 0.76% among 410,000. AID 588856; also: potency is read from the fitted curve at half-maximal effect
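CellTiter-Glo luminescence gave cytotoxicity after 18 hours at 37 degrees C. The cells were HepG2 CAGA-GFP in 1% FBS DMEM, stimulated with 500 pg/mL TGF-beta after compound addition. %Activity was normalised to no-cell wells (complete cell-killing) and DMSO (no toxicity), and curves were fitted and classified.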
TDP1 cell CPT = growth inhibition of DT40 Tdp1-/-;hTDP1 cells with camptothecin (screen for TDP1 inhibitors); chicken DT40 Tdp1-/-;hTDP1 cells + 20 nM CPT, ATP luminescence, 48 h; Potency, µM (highest dose often 46.2 µM), inactives show top-dose activity change, negative = growth inhibition, most hits filed as inhibitors; hit rate 12% among 420,000; AID 686979; also: potency is read from the fitted curve at half-maximal effect; % is scaled to controls: 0 for no effect and ±100 for the full control effect; nearly all actives have a fitted effect of over 55% in size
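Chicken DT40 Tdp1-/- cells stably complemented with human TDP1 were seeded at 400 cells/well in medium containing 20 nM camptothecin, exposed to pin-transferred compounds, and grown at 37 °C for at least 48 hr. Viability was read as ATP luminescence.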
Numbers without * were called inactive; u = inconclusive; x = no result shown; [ ] = another dose, or the depositor's remark. Unless noted, calls follow the shape of the dose curve; as a rule, active = well fitted curve in the direction sought with a large enough effect; inconclusive = small, poorly fitted or top-dose-only effect, or another doubt; inactive = no such curve, though single readings can be large; an effect the other way counts as inactive or inconclusive.

SMILES | IL1B secr inh | DT40 TDP1 no CPT | TDP1 block | TGFb inhibitor | HepG2 tox | TDP1 cell CPT
CN(CC1CCCO1)S(=O)(=O)c1ccc(C(=O)Nc2nnc(-c3ccccc3)o2)cc1 (configuration not stated) | 100 | 8.2µM* | 8% | -2% | 3% | 18µM*
CC1CCCC(n2c(=S)[nH]c3ccccc3c2=O)C1C (configuration not stated) | 37 | u | 7% | 14µM* | -70% | u
COc1ccc(-n2c(SCC(=O)Nc3ccc(C(=O)O)cc3)nnc2-c2ccccc2)cc1OC | 3 | -4% | x | 4% | 4% | -6%
O=C(CSc1ccc2ccccc2n1)N/N=C/c1ccccc1O | 299 | 5.8µM* | x | -21% | -11% | 5.2µM*
O=C(CSc1nnnn1C1CCCCC1)N1c2ccccc2Sc2ccccc21 | 0 | 21µM* | 3% | u | -10% | u
O=C(/C=C/c1ccc2c(c1)OCO2)c1ccccn1 | -1 | 18µM* | 9% | u | -52% | 23µM*
COc1ccc(Nc2c(-c3ccc(Cl)cc3)nc3cnccn23)cc1OC | x | u | 15% | -18% | -19% | -3%
Oc1ccc(C[C@@H]2CNCCN2CC2(c3ccccc3)CC2)cc1 | u | u | -8% | 6% | -18% | u
CCOc1ccc(NC(=O)CC2C(=O)N(c3ccccc3)C(=O)N2Cc2cccc(OC)c2)cc1 (configuration not stated) | x | 21µM* | 3% | 1% | -18% | 10µM*
C(=C\c1ccnc2ccccc12)/c1cc2c3c(c1)CCCN3CCC2 | x | 2µM* | x | -30% | -43% | 2.2µM*
CCOc1ccc(Br)cc1C(=O)N/N=C/c1ccccn1 | 31 | u | x | 13% | -2% | u
NC(=O)Nc1ccc(Nc2ccccc2)cc1 | 10 | -28% | 5% | -26% | -16% | u
CC(=O)c1cc(-c2ccccc2)n(CCC(=O)NC(C)(C)C)c1C | 58 | -20% | 0% | 7% | -1% | 1%
C#CCOCCOCCOCCNc1nc(N2CCN(C(=O)CCCCCCCCCCNC(=O)[C@H](CO)n3cc(CCCSC)nn3)CC2)nc(N2CCN(C(=O)CCCCCCCCCCNC(=O)[C@H](CCCN=C(N)N)n3cc(C[C@@H](C)CC)nn3)CC2)n1 | -103* | 23µM* | 11% | u | 10µM* | u
CC(=O)Nc1c(C(=O)Nc2cccc(C)c2)nnn1-c1ccc(C)cc1 | x | u | 3% | u | -48% | u
NN=C1c2cc([N+](=O)[O-])ccc2-c2ccc([N+](=O)[O-])cc21 | x | x | 9% | x | x | x
COc1ccc(OC)c(C(=O)CN2C(=O)N(c3ccc(C)cc3)S(=O)(=O)c3ccccc32)c1 | x | -24% | -3% | 8% | 4% | -12%
O=C(NCc1cccnc1)C1CCN(S(=O)(=O)c2cccnc2)CC1 | 8 | -20% | 6% | 1% | -6% | -10%
c1ccc(-c2ccccc2OCCCN2CCCCC2)cc1 | -15 | 15µM* | 3% | 4% | -8% | 16µM*
O=C(COC(=O)Cc1ccccc1[N+](=O)[O-])NNC(=O)c1ccc([N+](=O)[O-])cc1 | 0 | 16% | 3% | -6% | -17% | 1%
O=C(NCc1ccccc1)c1cc(C2COCCN2C(=O)c2ccc(Cl)cc2)on1 (configuration not stated) | 3 | -29% | x | -26% | -20% | -3%
COCCN1CCN(C(=O)c2cnn(-c3nccc(-c4cc5ccccc5o4)n3)c2C2CC2)CC1 | x | -25% | x | x | x | -2%[9.04 µM]
CCOC(=O)C(CC)(CC)C(=O)/C=C/c1cccc(Br)c1 | -98* | 18µM* | x | 14µM* | -116% | 12µM*
O=C(NCc1ccco1)c1ccc2c(c1)N(Cc1ccc(Cl)cc1)C(=O)c1ccccc1S2(=O)=O | x | 18µM* | 1% | 3% | -6% | u
c1ccc2c(OCCCN3CCCCCC3)cccc2c1 | u | 23µM* | x | 3% | -22% | 29µM*
SMILES | IL1B secr inh | DT40 TDP1 no CPT | TDP1 block | TGFb inhibitor | HepG2 tox | TDP1 cell CPT
COc1ccc(/C=N/NC(=O)c2ccco2)cc1Cn1nc(C)c([N+](=O)[O-])c1C | 20 | 18µM* | 8% | 0% | -21% | u
CN1CCN(NC(=O)c2cc(-c3cccc(Cl)c3)nc3ccccc23)CC1 | u | 10µM* | -1% | 4% | -41% | 12µM*
O=C1c2ccccc2NC(c2ccccc2OCc2ccccc2)N1Cc1ccco1 (configuration not stated) | x | 10µM* | 1% | u | -30% | 11µM*
CCCCn1c(=O)c2oc3ccccc3c2n(Cc2cccc(F)c2)c1=O | x | u | 0% | -13% | -21% | u
COc1ccccc1Cn1cc(C(=O)c2ccc(C)cc2)c(=O)c2cc3c(cc21)OCCO3 | x | 21µM* | 0% | 13% | 0% | 15µM*
O=CN/C=C/c1cc(F)cc(F)c1F | x | x | 6% | x | x | x
Cc1cccn2c(=O)c(C=NCc3ccco3)c(Nc3ccc(SC(F)F)cc3)nc12 | -5 | u | 1% | -6% | -2% | 26µM*
O=C1N/C(=C\c2ccc(O)cc2)C(=O)c2ccccc21 | -4 | 7.1µM* | 10% | -22% | -61% | 3.2µM*
CC(C)c1ccc(S(=O)(=O)N2CCN(C(C)C(=O)Nc3ccccc3-c3ccccc3)CC2)cc1 (configuration not stated) | 0 | u | 6% | -10% | -2% | 18µM*
COc1ccc2[nH]cc(CCNc3ccnc(-c4ccccc4Cl)n3)c2c1 | x | 12µM* | x | x | x | u
CCOc1ccc(Cl)cc1S(=O)(=O)n1cnc2ccccc21 | 16 | 4.5µM* | 7% | 4% | 5% | 6.3µM*
COc1ccc(-c2cc(-c3ccccc3)nc3c2COc2ccccc2-3)cc1 | x | -21% | 2% | -8% | -21% | -27%
CCOC(=O)/C=C/C(=O)OCC(=O)N1CCN(C(=O)c2ccco2)CC1 | 0 | 15µM* | -16% | -21% | -22% | 7.3µM*
